DPM-DC inhibit – inhibitors of Streptococcus pneumoniae diphosphomevalonate decarboxylase; purified DPM-DC, PK/LDH coupled NADH fluorescence; calls only at 10 µM; 65,000 tested, 0.49% active; AID 556;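 active = the 320 compounds with the highest percent inhibition in the single-dose primary screen, excluding strongly autofluorescent ones, cut at about 32% in these data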;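 note: kinetic rate of NADH fluorescence loss reporting ADP formed by the decarboxylase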
Abs 340nm – absorbance at 340 nm. fold change at 10 µM. compound absorbance at 340 nm, fold over control. 65,000 tested, under 10 active;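 active = at 10 µM dose, initial 340 nm absorbance at least 2 fold that of control wells; inactive = change under 2 fold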;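 note: initial absorbance extrapolated from kinetic A340 decline of NADH oxidation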
Spn MK inh – S. pneumoniae mevalonate kinase inhibition; AID 555; inhibition, % at 10 µM; 65,000 tested, 0.48% active; purified MK, PK/LDH-coupled NADH absorbance 340 nm;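 active = ranked among the strongest by inhibition in the single 10 µM screen, a fixed top-ranked set picked for dose follow-up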
NADH enzymes – inhibition of NAD/NADH coupling enzymes, library profiling; coupled PK/LDH NADH assays, four targets; IC50, µM (top dose mostly 10 µM), for the others: at the top dose inhibition; 65,000 tested, 0.02% active; AID 774;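 active = single-dose screening hits from any of four coupled enzyme assays that gave an IC50 when retested across doses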;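 note: the DPM-DC format reads NADH fluorescence rather than 340 nm absorbance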
Spn PMK inh – S. pneumoniae PMK inhibition; purified PMK, PK/LDH-coupled NADH absorbance 340 nm; inhibition, % at 10 µM; 65,000 tested, 0.49% active; AID 539;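 active = top-ranked compounds by inhibition in the single 10 µM screen, taking a fixed number of the strongest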;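 note: 0% = full reaction with DMSO carrier and 100% = background rate without enzyme reaction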
Fluor 339 460 – intrinsic fluorescence of library compounds, ex339/em460 – biochemical, MLSMR library, data from DPM-DC assay, artefact control, profiling panel. compound autofluorescence, ex339/em460 nm, NADH buffer; hits give high values; 1 = no-compound wells, NADH background. fluorescence fold increase at 10 µM. 65,000 tested, 5.5% active. AID 709;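 active = at 10 µM, mean starting fluorescence two-fold or more over control wells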;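 note: signal is the first read of a kinetic run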
The depositor's hits bear a star; i = inactive; . = no result shown; + = active, no number; [ ] = dose if it differs, or a comment. Only some compounds are listed: those with a hit (about 6.8% of all), similar ones and a draw of the others.

SMILES	DPM-DC inhibit	Abs 340nm	Spn MK inh	NADH enzymes	Spn PMK inh	Fluor 339 460
Cc1cc(NC(=O)CSc2nnnn2C2CCCC2)no1	i	1.07	9.0	17.0%	14.0	2.84*
CC(C)C(=O)Nc1ccc2c(c1)C(=O)N(CCC(=O)O)C2=O	.	1.02	0.0	2.0%	4.0	2.3*
CN(C)CCCNC(=O)CCC1CCCCC1	i	0.96	2.0	3.0%	0.0	1.02
CC(C)Cc1nnc(NS(=O)(=O)c2ccc(Cl)cc2)s1	i	1	1.0	1.0%	6.0	1.08
COc1ccc2[nH]c(=O)c(CN(C(C)=O)c3cccc(C)c3)cc2c1	i	1.07	0.0	5.0%	7.0	3.17*
N#CC1=C(N)N(c2ccccc2)C(c2ccco2)C1(C#N)C#N (centres undefined)	.	1.02	12.0	4.0%	11.0	2.17*
COc1ccc2[nH]cc(C(=O)N3CCCCC3)c(=O)c2c1	i	1.08	9.0	5.0%	2.0	2.08*
COC(=O)Nc1c(-c2ccccc2)nc2ccc(C)cn12	.	1.07	10.0	9.0%	7.0	3.77*
O=S(=O)(NC(=NC1CCCC1)C(F)(F)F)c1ccccc1	i	0.99	0.0	7.0%	22.0	1.03
O=S(=O)(c1cc(F)cc(F)c1)N1CCN(c2ncccn2)CC1	i	1.03	6.0	2.0%	0.0	1.14
COc1cc(NC(=O)CN2c3cccc4cccc(c34)S2(=O)=O)cc(OC)c1OC	i	1.09	13.0	14.0%	4.0	2.56*
COCCNC(=O)c1c(N)n(CCC2=CCCCC2)c2nc3ccccc3nc12	.	1.03	16.0	2.0%	3.0	2.48*
COc1ccccc1N1CCN(C(=O)c2sc3nc(-c4ccc(F)cc4)cn3c2C)CC1	i	1.04	0.0	3.0%	9.0	1.02
Cc1cc(N2CCC(C(=O)NC3CCCCC3)CC2)nc(-c2ccccc2)n1	i	1	3.0	3.0%	6.0	1.1
COc1cc(NC(=O)c2ccco2)c(OC)cc1NC(=O)CCC(=O)Nc1cc(C)ccc1C	+	1.04	7.0	37.0%	8.0	2.74*
Cn1c2c(c(=O)n(C)c1=O)C(c1ccccc1OC(F)F)C1=C(CCCC1=O)N2 (centres undefined)	i	1	4.0	14.0%	14.0	3.99*
COC(=O)CC(=O)CSc1nc2c(cc1C#N)CCC2	.	1.13	2.0	1.0%	0.0	3.82*
CCOC(=O)c1cc(C(=O)OCC)c2cc(Br)ccc2n1	i	1.04	14.0	9.0%	5.0	1.08
COc1cc2nc(-c3cccs3)oc(=O)c2cc1OC	i	1.27	11.0	10.0%	3.0	1.18
COC(=O)c1sc2ccccc2c1C(=O)OC	i	1	1.0	5.0%	14.0	1.17
Cc1ccc2cc3c(NC(=O)c4ccco4)nn(C)c3nc2c1	+	1.07	9.0	17.0%	6.0	2.9*
CCOc1ccc2[nH]c(=O)c(CN(Cc3ccccc3)C(=O)N3CCCC3)cc2c1	i	1.01	8.0	7.0%	15.0	2.15*
CCN1C(=O)/C(=C2/Sc3ccc(OC)cc3N2C)SC1=Nc1ccc(C(C)=O)cc1	i	1.05	1.0	11.0%	25.0*	1.12
COc1ccc(NC(=O)C2CCC(C)(C(=O)O)C2(C)C)cc1 (centres undefined)	i	1.05	0.0	0.0%	0.0	1.08
Cc1ccc(CNC(=O)c2cc3c(=O)n4ccccc4nc3n(Cc3ccco3)c2=N)cc1	.	1.01	8.0	7.0%	6.0	2.33*
SMILES	DPM-DC inhibit	Abs 340nm	Spn MK inh	NADH enzymes	Spn PMK inh	Fluor 339 460
COC(=O)c1sc2nc(N3CCCCC3)c3c(c2c1N)CC(C)(C)N(C)C3	.	1.09	0.0	1.0%	2.0	2.33*
CCOc1cccc(OCCCNCCCOC)c1	i	1.06	40.0*	13.0%	0.0	1.08
Cc1noc(C)c1CSc1nnnn1-c1ccc(Cl)cc1	i	1.03	6.0	2.0%	0.0	1.13
COc1ccccc1N1CCN(Cc2ccsc2)CC1	i	1.06	42.0*	14.0%	0.0	1.03
COc1ccc2c(c1)[nH]c1c(=O)n(CCN3CCCC3)cnc12	i	1.06	8.0	7.0%	9.0	0.91
CCOc1ccc(-c2cc(C(=O)N3CCN(c4ccccn4)CC3)c3ccccc3n2)cc1	i	0.98	0.0	4.0%	12.0	1.55
Cc1cc(N2CCOCC2)nc2ccc(NC(=O)CCC(=O)N3CCCC(C)C3)cc12 (centres undefined)	.	1.06	7.0	7.0%	6.0	4.83*
COc1ccc2c(c1)CCc1c(C(=O)Nc3cc(C)n(Cc4ccc(Cl)cc4)n3)noc1-2	i	1.08	3.0	8.0%	15.0	3.7*
CCC(NC(=O)NCCCn1ccnc1)(C(F)(F)F)C(F)(F)F	i	1.04	0.0	2.0%	6.0	1.07
CCOC(=O)CC1C(=O)NC2CCCCC2N1C(=O)Nc1ccc(Cl)cc1 (centres undefined)	i	1.05	7.0	9.0%	10.0	1.1
CCCC1=C(C(=O)OCC)C(c2ccc(N(C)C)cc2)n2ncnc2N1 (centres undefined)	i	1.02	9.0	7.0%	13.0	1.06
Cc1ccc(NC(=O)CSc2nnc(Cn3c(=O)sc4ccccc43)n2C)cc1Cl	i	1.1	4.0	11.0%	29.0*	1.05
c1ccc(-c2nn3c(Cn4nnc5ccccc54)nnc3s2)cc1	i	1.04	7.0	3.0%	1.0	1.13
CCOC(=O)C1CCN(CC(=O)Nc2c(C(=O)OC)[nH]c3ccccc23)CC1	i	1.01	16.0	9.0%	10.0	1.42
Cn1c2ccccc2c2cc(C(=O)OCC(=O)N3CC(=O)Nc4ccccc43)sc21	.	1.17	0.0	7.0%	13.0	2.1*
Oc1ccc(-c2nc3ccccn3c2NCc2ccc3c(c2)OCO3)cc1	.	1.04	6.0	12.0%	17.0	3.71*
COC(=O)c1ccccc1S(=O)(=O)N(Cc1cc2ccc(OC)cc2[nH]c1=O)CC1CCCO1 (centres undefined)	i	1.09	0.0	10.0%	25.0*	1.21
COc1ccc2cc(C(=O)NCc3ccco3)c(=O)oc2c1	.	1.37	15.0	10.0%	5.0	3.28*
COc1ccc(CCNC(=O)c2ccc(NS(=O)(=O)c3c(C)noc3C)cc2)cc1OC	i	1.01	4.0	4.0%	9.0	1.11
COc1ccc(CCn2c(=N)c(C(=O)NCc3ccco3)cc3c(=O)n4ccccc4nc32)cc1	i	1	4.0	4.0%	7.0	1.16
COc1ccc(S(=O)(=O)N(Cc2cc3ccc(OC)cc3[nH]c2=O)CC2COCCO2)cc1 (centres undefined)	i	1.07	2.0	11.0%	5.0	2.31*
O=C(C1Cc2ccccc2CN1S(=O)(=O)c1cccs1)N1CCCCCC1 (centres undefined)	i	0.97	20.0	10.0%	11.0	1.1
COCCCn1c(C)nc2c(c1=O)c1nc3ccccc3nc1n2CCc1ccccc1	.	1.05	0.0	4.0%	8.0	2.43*
c1ccc2c(c1)ncc1cccn12	.	1.09	1.0	5.0%	8.0	2.11*
COC(=O)C1=CNC=C(C(=O)OC)C1c1ccc(Cl)cc1	.	1.06	3.0	2.0%	0.0	3.84*

Compound activity (PubChem)
